An excerpt weighted towards active compounds, which were near 9.2% of everything screened.
NPC1 prom act: NPC1 promoter activation | 2.4% of 320,000 active | Huh7 NPC1 promoter luciferase reporter, 24 h | AID 485313 | Potency, µM (titrated, usually from 9.22 µM), inactives show at the highest dose activation, most hits filed as activators; also: % of control where 0% means no effect; nearly all actives have a fitted effect of over 60% in size
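Luciferase expression driven by the NPC1 promoter was measured in stably transfected Huh7 cells after a 24 h compound incubation, using a luciferase reagent and a luminescence read.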
SMN2 splice enh: SMN2 splice variant enhancement. Potency, µM (highest dose often 46.1 µM), for the others: top-dose activity change, positive = activation, actives largely listed as activators. HEK293 SMN2-luciferase splicing reporter, luminescence, 30-36 h. 2.8% of 210,000 active. AID 1458; also: % of control where 0% means no effect; nearly all actives have a fitted effect of over 55% in size
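qHTS luciferase splicing reporter: luminescence rises when SMN2 exon 7 is included in transfected HEK293 cells. Compound exposure lasted 30-36 h at 37C, with 4.5 mM final sodium butyrate as control, followed by a ONE-Glo read.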
Rab9 promoter act: activators of Rab9 promoter | Huh7 Rab9 promoter-luciferase reporter, luminescence, 24 h | Potency, µM (highest dose often 9.22 µM), without a hit: top-dose activation, negative = inhibition, usual class: activators | 2.8% of 320,000 active; also: % of control where 0% means no effect; nearly all actives have a fitted effect of over 60% in size
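Luminescence read-out: Huh7 cells stably expressing Rab9-luciferase, treated 24 h with compound at 37 °C, then lysed with luciferase reagent for 10 min at ambient before reading.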
ELG1 genotoxic: inducers of genotoxicity in HEK293T ELG1-luciferase cells. HEK293T ELG1-luciferase reporter, luminescence, 16 h. Potency, µM (series often up to 46 µM), for inactives: at the highest dose activity change, positive = activation, usual class: activators. 1.3% of 330,000 active; also: % of control where 0% means no effect; nearly all actives have a fitted effect of over 60% in size
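After overnight (16 hr) compound treatment at 37 °C, ELG1-luciferase HEK293T cells were lysed with ONE-Glo; luminescence quantified 30 min later at room temperature.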
ELG1 repair inh: ELG1-dependent DNA repair inhibition. HEK293T ELG1-luciferase reporter, luminescence, 16 h; DNA damage induced by 5-fluorouridine. Potency, µM (top dose mostly 46.1 µM), for inactives: at the highest dose activity change, negative = inhibition, most hits filed as inhibitors. 2.3% of 330,000 active; also: % is scaled to controls: 0 for no effect and ±100 for the full control effect; nearly all actives have a fitted effect of over 55% in size
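DMSO vehicle served as the neutral condition. Each well held 2,000 cells given 5-fluorouridine plus compound; after 16 hr at 37 °C/5% CO2, ONE-Glo was added and luciferase measured 30 min later.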
FLuc counter: inhibits or activates purified firefly luciferase, miR-21 counter-screen | AID 588342 | Potency, µM (doses to about 57.5 µM), for inactives: at the highest dose activity change, negative = inhibition, hits mostly inhibitors | purified FLuc, Km substrates, luminescence inhibition | 6.9% of 360,000 active;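 also: plate controls were vehicle for no effect and reference inhibitor for full effect; nearly all actives have a fitted effect of over 55% in size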
Target sequence (P08659 whole entry, looked up): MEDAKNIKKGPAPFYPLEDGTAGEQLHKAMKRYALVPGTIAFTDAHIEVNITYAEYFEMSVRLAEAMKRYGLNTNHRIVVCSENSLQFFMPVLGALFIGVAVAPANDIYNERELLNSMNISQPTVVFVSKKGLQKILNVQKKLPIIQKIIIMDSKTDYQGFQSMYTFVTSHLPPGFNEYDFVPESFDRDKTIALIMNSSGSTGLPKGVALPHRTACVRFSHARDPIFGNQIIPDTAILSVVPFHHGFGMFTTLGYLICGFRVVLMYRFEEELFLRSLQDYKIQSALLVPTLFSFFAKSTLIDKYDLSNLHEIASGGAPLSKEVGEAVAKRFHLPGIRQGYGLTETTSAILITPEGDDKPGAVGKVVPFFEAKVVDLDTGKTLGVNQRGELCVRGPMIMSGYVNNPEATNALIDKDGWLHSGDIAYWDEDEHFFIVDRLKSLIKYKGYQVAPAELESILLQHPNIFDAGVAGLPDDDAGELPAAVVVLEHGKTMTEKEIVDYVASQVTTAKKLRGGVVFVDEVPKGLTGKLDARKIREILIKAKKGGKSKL
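Purified P. pyralis luciferase, 10 nM final, with Km-level 10 uM D-luciferin and 10 uM ATP in 50 mM Tris acetate pH 7.5, 10 mM Mg acetate, 0.01% Tween-20, 0.05% BSA; 6-point qHTS titration about 60 µM downward; luminescence read.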
An asterisk follows results filed as active; u = inconclusive; x = no result given; [ ] = remark or other dose. Calls follow the shape of the dose curve; as a rule, active = well fitted curve in the direction sought with a large enough effect; inconclusive = small, poorly fitted or top-dose-only effect, or another doubt; inactive = no such curve, though single readings can be large; an effect the other way counts as inactive or inconclusive. Potency is read from the fitted curve at half-maximal effect.

SMILES	NPC1 prom act	SMN2 splice enh	Rab9 promoter act	ELG1 genotoxic	ELG1 repair inh	FLuc counter
COc1ccccc1C(=O)N1CCN(CCNC(=O)C(=O)Nc2ccc(Br)c(C)c2)CC1	2%	x	-2%	-13%	u	-1%
Cc1cccc(NC(=O)CSc2nnc(Cc3ccccc3)o2)c1	-2%	x	-10%	0%	5%	-7%
CCN(C[C@H]1N[C@@](C)(C(=O)OC)[C@H]2C(=O)N(Cc3ccccc3)C(=O)[C@@H]12)C(=O)c1ccc(C(C)(C)C)cc1	x	x	x	-8%	10µM*	x
CN1C(=O)/C(=C2\SC(N3CCCCCC3)=NC2=O)c2ccccc21	u	9%	3.5µM*	u	u	2.7µM*
O=C(NCc1cccs1)C(=O)NCC(c1ccco1)N1CCN(c2ccccc2F)CC1 (stereo not drawn)	-4%	-20%	-6%	-11%	18µM*	-2%
COc1ccc2oc(C(=O)NCCc3ccccc3)c(C)c2c1	0.45µM*	x	u	u	u	u
COc1cc(-c2nnc(SCc3cc(=O)oc4cc(C)ccc34)o2)cc(OC)c1OC	-3%	-9%	8%	5%	12µM*	u
Cc1ccccc1C(=O)NNC(=O)c1cccc(Br)c1	7%	x	8%	4%	8%	-9%
CCOCCCN(Cc1ccco1)C(=O)c1cc2c(s1)-c1c(C)cccc1OC2	x	-7%	x	x	x	-13%
CCOc1ccc(-n2c(SCC(=O)N3CCCCC3)nc3c([nH]c4ccccc43)c2=O)cc1	x	x	x	x	x	1%
O=C(Nc1ccc(O)cc1)c1ccc(C(=O)c2ccccc2)o1	u	7%	20%	9%	23%	7.6µM*
O=C(Nc1ccc(F)cc1)N(CCCN1CCOCC1)Cc1cc2cc3c(cc2[nH]c1=O)OCCO3	-15%	-53%	1%	-1%	u	4%
O=C(CSc1cn(CC(=O)N2CCCCC2)c2ccccc12)Nc1ccc(C(F)(F)F)cc1	x	x	x	x	x	0%
CCc1ccc(-c2nc(SCC(=O)N(C)C3CCS(=O)(=O)C3)n[nH]2)cc1 (stereo not drawn)	13%	x	24%	14%	u	u
O=C(NCCCSc1ccccc1)c1cc(Cl)ccc1O	-3%	x	-10%	u	3%	11µM*
CC(C)Oc1cc(C(=O)NC2CCCCC2)c2ccccc2n1	1%	x	9%	-9%	3%	4%
O=C(COC(=O)c1n[nH]c2ccccc12)c1cc(F)ccc1F	-1%	-20%	2%	-1%	5%	u
CCOC(=O)c1sc2nc3c(SCC(=O)O)cc(C(=O)c4ccccc4O)cn3c(=O)c2c1C	18%	19%	13%	2%	11%	2.4µM*
CC(=O)OCC1(C)CN(c2ccccc2)N(C(=O)c2ccc(F)cc2)C1=O (stereo not drawn)	5%	-49%	1%	0%	4%	-2%
O=C(O)CC(CC(=O)N1CCN(C(=O)c2ccco2)CC1)c1ccccc1 (stereo not drawn)	-5%	x	3%	5%	13%	1%
COc1ccccc1CCC(=O)OCC(=O)Nc1ccc(C(N)=O)cc1	-2%	x	1%	3%	5%	1%
Cc1ccc(-n2ncc3c(N4CCCCCC4)ncnc32)cc1Cl	x	x	x	x	x	0.43µM*
S=C(N/N=C/c1ccccc1Cl)Nc1ccccc1	u	28%	u	0%	11µM*	19µM*
c1ccc(Nc2nc(CSc3ncn[nH]3)cs2)cc1	u	-28%	u	11%	u	15µM*
COc1ccc(NC(=O)c2cc3c([nH]c2=O)CC(c2ccccc2)CC3=O)cc1 (stereo not drawn)	x	x	x	x	x	-2%
SMILES	NPC1 prom act	SMN2 splice enh	Rab9 promoter act	ELG1 genotoxic	ELG1 repair inh	FLuc counter
Cc1cc(N)nc2nc(C(F)(F)F)nn12	-5%	7%	-11%	0%	-4%	-3%
Cc1ccc(C(=O)NC(=O)OCCn2c(C)cnc2[N+](=O)[O-])cc1	1%	-10%	-1%	1%	-18%	-3%
CCc1ccc2nc(/N=C(\N)NC(=O)c3ccccc3)nc(C)c2c1	23%	x	u	4%	-3%	6µM*
CC(C)C1/C(=N/O)CC(c2ccccc2)NC1c1ccccc1 (stereo not drawn)	-1%	x	1%	-14%	16µM*	-3%
Cc1ccccc1Nc1nc(CSc2nnc(-c3ccoc3C)n2C)cs1	19%	14%	3%	7%	10%	17µM*
O=C(CSc1nc2c([nH]c3ccccc32)c(=O)n1-c1ccc(Cl)cc1)N1CCOCC1	x	x	x	x	x	1%
Cc1csc(N(C(=O)c2cccc(S(=O)(=O)N(C)C)c2)c2ccccc2)n1	10%	-12%	7%	-20%	15µM*	-11%
CCOc1cc2sc(N3CCC(C(=O)Nc4ccc(C(C)C)cc4)CC3)nc2cc1Br	x	14µM*	x	x	x	21µM*
Cc1ccc(Nc2nnc(SCC(=O)c3c(N)n(C4CC4)c(=O)[nH]c3=O)s2)cc1C	12%	x	2%	-1%	-22%	0.76µM*
O=C(Nc1cccc(-c2ccc(N3CCOCC3)nn2)c1)c1ccccc1	2.8µM*	x	u	u	0%	2.7µM*
C/C(=N\NC(=O)c1cccc(F)c1)c1cccc(NC(=O)c2ccc(F)cc2)c1	8%	x	3%	2%	-14%	u
COc1ccc(NC(=O)c2cnc(SC)nc2)cc1	-16%	x	18%	5%	-15%	-13%
O=C(COc1ccc2ccccc2c1Br)NC(=S)Nc1cccc(CO)c1	u	u	u	21µM*	u	8.5µM*
Cn1c(CCc2ccc(N)cc2)nc2ccccc21	3.2µM*	11µM*	1.6µM*	u	u	12µM*
CCOC(=O)C1=C(C)Nc2ccccc2N=C1NC(=O)c1oc2ccccc2c1COC	-5%	x	-6%	-9%	11µM*	6%
COS(C)(=O)=O	x	-13%	x	x	x	x
O=C(c1cc(-c2ccc(Cl)cc2)on1)N1CCCC1	0.56µM*	x	0.45µM*	2.9µM*	u	2.1µM*
O=C1c2ccccc2CCc2ccc(Br)cc21	0%	x	-2%	5%	29%	u
Nc1cc(C(=O)OCC(=O)NCc2ccco2)ccc1Cl	0%	-4%	-5%	-4%	7%	-7%
O=C(Nc1cccc([N+](=O)[O-])c1)ONC1=NCCCCC1	0%	x	-3%	-1%	7%	15µM*
C=CCNC(=O)c1cc(-c2cccs2)on1	x	x	x	x	x	13µM*
CCN(CC)S(=O)(=O)c1ccc2c(c1)c(=O)c(C(=O)N(C)Cc1ccccc1)cn2C	x	-2%	x	x	x	-1%
O=C(c1ccc(Cl)c([N+](=O)[O-])c1)N1CCCc2ccccc21	-2%	x	2%	16%	u	19µM*
COc1ccc(/C=C2\SC(=S)N(CCC(=O)NCCCn3ccnc3)C2=O)cc1	1%	x	-7%	0%	12%	19µM*

Source: PubChem (National Center for Advancing Translational Sciences (NCATS))
